Assay results published in article PMC7862700, “An all-to-all approach to the identification of sequence-specific readers for epigenetic DNA modifications on cytosine”.

How the values were obtained:
Assay in all cases: DAPPL (digital affinity profiling via proximity ligation, sequencing); 10 mM Tris-HCl pH 7.5, 50 mM NaCl, 1 mM DTT, 4% glycerol, room temperature, 30 min; GST-TFs on glutathione beads, 16-mer random dsDNA library, 0.1% formaldehyde crosslink after washing; high values mean tight binding
[1] = biological target: T1, FLI1 (Homo sapiens, UniProt Q01543 1-452); settings: protein: recombinant; tags: N-terminal GST; dsDNA, one strand shown
T1 sequence: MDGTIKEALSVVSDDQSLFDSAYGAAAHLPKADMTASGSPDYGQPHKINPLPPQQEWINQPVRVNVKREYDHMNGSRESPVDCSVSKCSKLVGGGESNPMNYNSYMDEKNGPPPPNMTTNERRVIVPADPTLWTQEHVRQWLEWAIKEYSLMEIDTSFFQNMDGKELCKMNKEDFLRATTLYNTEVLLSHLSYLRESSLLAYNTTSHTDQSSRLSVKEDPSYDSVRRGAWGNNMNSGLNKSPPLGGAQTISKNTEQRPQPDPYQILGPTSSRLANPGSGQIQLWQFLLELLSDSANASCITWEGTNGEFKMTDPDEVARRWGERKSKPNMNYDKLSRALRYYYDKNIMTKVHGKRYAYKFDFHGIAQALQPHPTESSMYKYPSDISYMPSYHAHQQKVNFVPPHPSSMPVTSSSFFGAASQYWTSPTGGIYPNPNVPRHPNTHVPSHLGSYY
In short: (§1)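 Beads coated with glutathione captured GST-fused human transcription factors that had been expressed in yeast, and the factors were then given DNA barcodes and pooled with a tag-only sample. The pools were incubated with 200 nmole of a random double-stranded 16-mer DNA library in Tris/NaCl/DTT/glycerol buffer for 30 min at room temperature, washed, crosslinked with 0.1% formaldehyde and proximity-ligated with BsaI/T4 ligase at 37 °C for 1 h. PCR amplification and Illumina NextSeq500 sequencing came last. Binding signal is each hexamer's read frequency for a factor divided by its frequency for the tag-only sample.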

[2] = biological target: T2, ELK1 (Homo sapiens, UniProt P19419 1-428); settings: protein: recombinant; tags: N-terminal GST; dsDNA, one strand shown
T2 sequence: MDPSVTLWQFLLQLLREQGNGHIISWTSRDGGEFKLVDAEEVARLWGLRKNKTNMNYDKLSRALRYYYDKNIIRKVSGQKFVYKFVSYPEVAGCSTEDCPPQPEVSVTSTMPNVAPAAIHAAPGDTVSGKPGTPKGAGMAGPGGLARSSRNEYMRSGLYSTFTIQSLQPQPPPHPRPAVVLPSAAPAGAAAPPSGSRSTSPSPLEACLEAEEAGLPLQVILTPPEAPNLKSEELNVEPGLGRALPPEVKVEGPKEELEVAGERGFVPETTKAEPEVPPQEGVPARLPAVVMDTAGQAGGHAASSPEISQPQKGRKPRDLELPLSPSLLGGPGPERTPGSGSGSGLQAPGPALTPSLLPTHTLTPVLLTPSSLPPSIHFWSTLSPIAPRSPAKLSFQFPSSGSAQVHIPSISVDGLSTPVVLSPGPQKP
In short: as §1

[3] = biological target: T3, GABPA (Homo sapiens, UniProt Q06546 1-454); settings: protein: recombinant; tags: N-terminal GST; dsDNA, one strand shown
T3 sequence: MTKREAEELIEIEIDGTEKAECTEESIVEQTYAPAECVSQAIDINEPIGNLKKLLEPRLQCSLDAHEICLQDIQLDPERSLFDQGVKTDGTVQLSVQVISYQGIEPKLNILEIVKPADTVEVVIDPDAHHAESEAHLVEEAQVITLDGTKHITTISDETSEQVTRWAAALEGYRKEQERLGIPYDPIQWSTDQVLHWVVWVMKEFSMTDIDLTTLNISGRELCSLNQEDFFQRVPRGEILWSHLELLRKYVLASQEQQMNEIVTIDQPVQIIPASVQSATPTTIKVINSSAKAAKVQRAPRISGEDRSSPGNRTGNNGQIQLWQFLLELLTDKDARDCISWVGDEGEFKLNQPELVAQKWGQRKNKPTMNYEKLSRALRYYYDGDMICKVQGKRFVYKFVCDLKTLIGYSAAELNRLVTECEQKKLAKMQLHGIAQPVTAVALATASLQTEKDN
In short: as §1

[4] = biological target: T4, ERG (Homo sapiens, UniProt P11308 1-479); settings: protein: recombinant; tags: N-terminal GST; dsDNA, one strand shown
T4 sequence: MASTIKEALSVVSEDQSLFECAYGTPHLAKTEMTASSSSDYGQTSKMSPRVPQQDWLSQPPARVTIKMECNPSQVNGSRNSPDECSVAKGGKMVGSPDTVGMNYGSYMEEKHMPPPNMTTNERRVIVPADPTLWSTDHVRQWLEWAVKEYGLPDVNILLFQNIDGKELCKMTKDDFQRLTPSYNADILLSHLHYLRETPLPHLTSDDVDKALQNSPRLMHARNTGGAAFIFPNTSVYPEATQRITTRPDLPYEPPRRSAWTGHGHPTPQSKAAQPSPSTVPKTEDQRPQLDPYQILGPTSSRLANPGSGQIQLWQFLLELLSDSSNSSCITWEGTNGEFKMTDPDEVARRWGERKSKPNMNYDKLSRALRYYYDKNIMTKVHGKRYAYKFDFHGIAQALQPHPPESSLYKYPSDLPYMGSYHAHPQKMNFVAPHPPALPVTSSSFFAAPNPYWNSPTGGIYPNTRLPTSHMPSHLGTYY
In short: as §1

[5] = biological target: ELF1 (Homo sapiens, UniProt P32519 1-619); settings: protein: recombinant; tags: N-terminal GST; dsDNA, one strand shown
In short: as §1

[6] = biological target: T5, EHF (Homo sapiens, UniProt Q9NZC4 1-300); settings: protein: recombinant; tags: N-terminal GST; dsDNA, one strand shown
T5 sequence: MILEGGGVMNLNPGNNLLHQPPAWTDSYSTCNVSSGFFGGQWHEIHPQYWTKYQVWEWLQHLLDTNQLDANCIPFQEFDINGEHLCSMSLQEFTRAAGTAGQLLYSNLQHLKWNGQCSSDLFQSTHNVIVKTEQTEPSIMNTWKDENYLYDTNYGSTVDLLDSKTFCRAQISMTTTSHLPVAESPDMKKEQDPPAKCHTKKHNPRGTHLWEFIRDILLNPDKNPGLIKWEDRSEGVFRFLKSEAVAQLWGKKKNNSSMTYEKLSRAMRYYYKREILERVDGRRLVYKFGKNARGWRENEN
In short: as §1

[7] = biological target: SPI1 (Homo sapiens, UniProt P17947 1-270); settings: protein: recombinant; tags: N-terminal GST; dsDNA, one strand shown
In short: as §1

[8] = biological target: SPIB (Homo sapiens, UniProt Q01892 1-262); settings: protein: recombinant; tags: N-terminal GST; dsDNA, one strand shown
In short: as §1

[9] = biological target: T6, ELK3 (Homo sapiens, UniProt P41970 1-407); settings: protein: recombinant; tags: N-terminal GST; dsDNA, one strand shown
T6 sequence: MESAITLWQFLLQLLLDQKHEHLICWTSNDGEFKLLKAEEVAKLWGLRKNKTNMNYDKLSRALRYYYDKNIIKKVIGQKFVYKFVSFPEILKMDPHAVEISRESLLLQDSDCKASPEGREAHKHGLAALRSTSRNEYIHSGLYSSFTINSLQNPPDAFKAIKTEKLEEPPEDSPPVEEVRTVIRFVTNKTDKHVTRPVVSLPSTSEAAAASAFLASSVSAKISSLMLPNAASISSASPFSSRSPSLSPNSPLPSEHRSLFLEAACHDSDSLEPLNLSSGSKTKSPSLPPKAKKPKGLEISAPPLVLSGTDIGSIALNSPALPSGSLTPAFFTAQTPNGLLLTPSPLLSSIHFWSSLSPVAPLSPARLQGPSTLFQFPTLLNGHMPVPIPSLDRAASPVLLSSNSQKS
In short: as §1

[10] = biological target: T7, FEV (Homo sapiens, UniProt Q99581 1-238); settings: protein: recombinant; tags: N-terminal GST; dsDNA, one strand shown
T7 sequence: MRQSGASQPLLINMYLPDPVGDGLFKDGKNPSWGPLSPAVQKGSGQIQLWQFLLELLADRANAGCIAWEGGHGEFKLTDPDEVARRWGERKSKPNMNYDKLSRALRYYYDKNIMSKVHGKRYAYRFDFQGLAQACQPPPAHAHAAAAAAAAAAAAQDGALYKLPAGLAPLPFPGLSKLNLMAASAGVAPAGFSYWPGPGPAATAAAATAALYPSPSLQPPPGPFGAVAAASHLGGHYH
In short: as §1

[11] = biological target: ETV5 (Homo sapiens, UniProt P41161 1-510); settings: protein: recombinant; tags: N-terminal GST; dsDNA, one strand shown
In short: as §1

[12] = biological target: HSF1 (Homo sapiens, UniProt Q00613 1-529); settings: protein: recombinant; tags: N-terminal GST; chain copies: 3; dsDNA, one strand shown
In short: as §1

[13] = biological target: T8, SPIC (Homo sapiens, UniProt Q8N5J4 1-248); settings: protein: recombinant; tags: N-terminal GST; dsDNA, one strand shown
T8 sequence: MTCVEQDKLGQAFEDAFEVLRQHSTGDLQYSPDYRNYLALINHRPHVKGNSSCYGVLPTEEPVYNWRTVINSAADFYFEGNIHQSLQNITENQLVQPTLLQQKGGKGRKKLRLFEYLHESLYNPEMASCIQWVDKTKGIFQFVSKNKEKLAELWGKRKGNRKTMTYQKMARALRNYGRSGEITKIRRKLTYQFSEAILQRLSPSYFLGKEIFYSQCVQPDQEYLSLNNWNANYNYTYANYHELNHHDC
In short: as §1

[14] = biological target: ELF4 (Homo sapiens, UniProt Q99607 1-663); settings: protein: recombinant; tags: N-terminal GST; dsDNA, one strand shown
In short: as §1

[15] = biological target: T9, ELK4 (Homo sapiens, UniProt P28324-2 1-405); settings: protein: recombinant; tags: N-terminal GST; dsDNA, one strand shown
T9 sequence: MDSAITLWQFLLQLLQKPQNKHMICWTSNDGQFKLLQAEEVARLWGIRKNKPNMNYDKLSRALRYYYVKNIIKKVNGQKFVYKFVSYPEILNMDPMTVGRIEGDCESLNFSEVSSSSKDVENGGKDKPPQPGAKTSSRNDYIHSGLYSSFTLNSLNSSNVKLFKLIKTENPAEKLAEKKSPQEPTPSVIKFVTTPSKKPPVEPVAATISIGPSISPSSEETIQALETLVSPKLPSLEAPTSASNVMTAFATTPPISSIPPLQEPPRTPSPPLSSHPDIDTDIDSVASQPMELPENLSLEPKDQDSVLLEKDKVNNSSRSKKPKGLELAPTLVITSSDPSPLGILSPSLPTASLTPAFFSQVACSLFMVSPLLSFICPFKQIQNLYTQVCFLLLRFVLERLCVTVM
In short: as §1

[16] = biological target: T10, ETV2 (Homo sapiens, UniProt O00321 1-342); settings: protein: recombinant; tags: N-terminal GST; dsDNA, one strand shown
T10 sequence: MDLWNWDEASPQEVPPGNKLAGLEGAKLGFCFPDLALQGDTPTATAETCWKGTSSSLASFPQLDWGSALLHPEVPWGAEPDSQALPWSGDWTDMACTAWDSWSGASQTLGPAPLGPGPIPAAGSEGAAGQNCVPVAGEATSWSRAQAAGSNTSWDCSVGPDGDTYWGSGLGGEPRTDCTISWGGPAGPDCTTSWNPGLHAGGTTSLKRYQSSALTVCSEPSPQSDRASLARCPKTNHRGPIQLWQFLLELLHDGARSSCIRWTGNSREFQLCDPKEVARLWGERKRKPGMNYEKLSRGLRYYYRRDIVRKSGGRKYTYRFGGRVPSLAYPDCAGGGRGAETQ
In short: as §1

[17] = biological target: T11, ELF3 (Homo sapiens, UniProt P78545 1-371); settings: protein: recombinant; tags: N-terminal GST; dsDNA, one strand shown
T11 sequence: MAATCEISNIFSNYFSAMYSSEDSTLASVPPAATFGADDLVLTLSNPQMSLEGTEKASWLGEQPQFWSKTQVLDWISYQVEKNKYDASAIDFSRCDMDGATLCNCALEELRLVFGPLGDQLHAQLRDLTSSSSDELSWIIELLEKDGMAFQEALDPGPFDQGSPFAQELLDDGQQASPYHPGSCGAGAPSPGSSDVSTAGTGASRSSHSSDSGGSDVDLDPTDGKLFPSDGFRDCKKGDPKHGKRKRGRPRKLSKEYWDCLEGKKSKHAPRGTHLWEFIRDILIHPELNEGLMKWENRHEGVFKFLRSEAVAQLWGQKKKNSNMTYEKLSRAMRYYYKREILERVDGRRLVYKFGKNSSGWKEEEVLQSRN
In short: as §1

[18] = biological target: CRX (Homo sapiens, UniProt O43186 1-299); settings: protein: recombinant; tags: N-terminal GST; dsDNA, one strand shown
In short: as §1

[19] = biological target: ETV1 (Homo sapiens, UniProt P50549 1-477); settings: protein: recombinant; tags: N-terminal GST; dsDNA, one strand shown
In short: as §1

Sequence of ETV1 (P50549 whole entry): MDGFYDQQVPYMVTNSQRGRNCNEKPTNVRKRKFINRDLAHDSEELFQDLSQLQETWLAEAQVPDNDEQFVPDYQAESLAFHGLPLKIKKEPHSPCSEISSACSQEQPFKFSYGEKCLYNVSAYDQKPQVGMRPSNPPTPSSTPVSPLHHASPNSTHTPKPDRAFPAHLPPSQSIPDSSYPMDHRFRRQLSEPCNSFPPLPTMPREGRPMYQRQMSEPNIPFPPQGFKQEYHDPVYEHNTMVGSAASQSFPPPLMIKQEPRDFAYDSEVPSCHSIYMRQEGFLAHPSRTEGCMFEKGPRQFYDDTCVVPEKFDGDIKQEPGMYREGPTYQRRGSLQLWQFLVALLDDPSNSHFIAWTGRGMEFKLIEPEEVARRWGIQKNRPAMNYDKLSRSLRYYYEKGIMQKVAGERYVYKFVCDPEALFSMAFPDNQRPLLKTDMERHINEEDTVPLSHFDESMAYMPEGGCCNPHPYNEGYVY
Sequence of ELF4 (Q99607 whole entry): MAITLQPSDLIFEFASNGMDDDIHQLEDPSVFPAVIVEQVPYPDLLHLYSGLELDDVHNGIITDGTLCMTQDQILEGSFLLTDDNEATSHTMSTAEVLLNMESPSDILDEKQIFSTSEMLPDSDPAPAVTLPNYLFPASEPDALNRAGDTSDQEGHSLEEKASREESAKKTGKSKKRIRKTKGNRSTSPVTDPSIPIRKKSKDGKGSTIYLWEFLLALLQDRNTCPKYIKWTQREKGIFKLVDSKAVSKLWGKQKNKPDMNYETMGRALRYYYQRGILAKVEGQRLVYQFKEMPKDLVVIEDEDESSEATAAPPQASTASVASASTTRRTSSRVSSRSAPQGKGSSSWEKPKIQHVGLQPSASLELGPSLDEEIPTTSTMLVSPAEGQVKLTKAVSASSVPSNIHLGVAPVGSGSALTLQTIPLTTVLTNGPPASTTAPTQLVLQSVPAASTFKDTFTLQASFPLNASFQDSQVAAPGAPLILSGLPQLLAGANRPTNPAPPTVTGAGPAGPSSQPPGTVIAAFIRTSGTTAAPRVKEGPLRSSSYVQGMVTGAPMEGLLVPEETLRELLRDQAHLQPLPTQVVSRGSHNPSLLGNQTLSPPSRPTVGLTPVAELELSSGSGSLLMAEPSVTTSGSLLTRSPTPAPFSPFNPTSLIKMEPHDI
Sequence of SPIB (Q01892 whole entry): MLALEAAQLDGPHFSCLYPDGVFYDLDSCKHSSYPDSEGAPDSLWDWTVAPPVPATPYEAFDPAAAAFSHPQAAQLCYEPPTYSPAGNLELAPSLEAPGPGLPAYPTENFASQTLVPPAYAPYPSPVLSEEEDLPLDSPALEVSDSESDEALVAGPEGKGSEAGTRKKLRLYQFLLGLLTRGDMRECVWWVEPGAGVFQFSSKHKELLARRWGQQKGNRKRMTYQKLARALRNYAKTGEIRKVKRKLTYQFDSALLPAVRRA
Sequence of ELF1 (P32519 whole entry): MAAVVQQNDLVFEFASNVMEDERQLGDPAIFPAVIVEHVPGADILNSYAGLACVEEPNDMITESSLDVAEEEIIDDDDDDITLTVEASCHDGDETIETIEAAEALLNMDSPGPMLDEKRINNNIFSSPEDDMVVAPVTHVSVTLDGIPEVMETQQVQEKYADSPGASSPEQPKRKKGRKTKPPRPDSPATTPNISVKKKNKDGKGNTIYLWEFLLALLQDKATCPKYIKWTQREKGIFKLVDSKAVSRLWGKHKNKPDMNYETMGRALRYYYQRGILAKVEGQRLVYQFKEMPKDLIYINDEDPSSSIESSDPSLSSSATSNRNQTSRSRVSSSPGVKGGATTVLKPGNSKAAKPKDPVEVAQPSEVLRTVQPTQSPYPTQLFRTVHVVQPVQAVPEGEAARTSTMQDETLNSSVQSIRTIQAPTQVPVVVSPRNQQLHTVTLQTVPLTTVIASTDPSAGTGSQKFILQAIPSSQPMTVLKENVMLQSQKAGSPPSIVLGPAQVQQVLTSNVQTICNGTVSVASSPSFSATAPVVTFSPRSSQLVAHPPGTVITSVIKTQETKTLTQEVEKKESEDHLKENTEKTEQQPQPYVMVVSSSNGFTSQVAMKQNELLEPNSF
Sequence of CRX (O43186 whole entry): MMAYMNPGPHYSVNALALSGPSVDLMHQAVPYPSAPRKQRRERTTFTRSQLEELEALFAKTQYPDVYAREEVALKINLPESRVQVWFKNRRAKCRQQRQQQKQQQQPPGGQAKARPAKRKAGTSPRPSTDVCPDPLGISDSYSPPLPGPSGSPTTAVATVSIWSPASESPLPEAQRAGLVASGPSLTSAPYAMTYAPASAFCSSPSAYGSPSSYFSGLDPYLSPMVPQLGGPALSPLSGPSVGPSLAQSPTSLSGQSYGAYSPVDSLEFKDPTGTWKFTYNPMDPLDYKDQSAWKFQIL
Sequence of ETV5 (P41161 whole entry): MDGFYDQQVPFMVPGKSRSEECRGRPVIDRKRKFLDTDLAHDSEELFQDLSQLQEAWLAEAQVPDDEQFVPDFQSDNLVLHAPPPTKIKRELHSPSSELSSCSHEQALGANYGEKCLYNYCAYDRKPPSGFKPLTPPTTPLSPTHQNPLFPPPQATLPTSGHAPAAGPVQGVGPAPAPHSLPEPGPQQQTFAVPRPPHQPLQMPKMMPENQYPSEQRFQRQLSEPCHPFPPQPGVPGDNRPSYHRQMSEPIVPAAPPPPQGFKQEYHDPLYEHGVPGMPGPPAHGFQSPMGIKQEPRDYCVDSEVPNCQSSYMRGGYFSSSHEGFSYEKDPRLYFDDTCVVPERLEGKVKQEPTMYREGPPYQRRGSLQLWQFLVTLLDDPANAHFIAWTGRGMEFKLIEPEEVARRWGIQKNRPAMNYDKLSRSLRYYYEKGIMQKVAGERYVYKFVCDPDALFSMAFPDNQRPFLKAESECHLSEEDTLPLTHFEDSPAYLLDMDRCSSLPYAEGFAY
Sequence of HSF1 (Q00613 whole entry): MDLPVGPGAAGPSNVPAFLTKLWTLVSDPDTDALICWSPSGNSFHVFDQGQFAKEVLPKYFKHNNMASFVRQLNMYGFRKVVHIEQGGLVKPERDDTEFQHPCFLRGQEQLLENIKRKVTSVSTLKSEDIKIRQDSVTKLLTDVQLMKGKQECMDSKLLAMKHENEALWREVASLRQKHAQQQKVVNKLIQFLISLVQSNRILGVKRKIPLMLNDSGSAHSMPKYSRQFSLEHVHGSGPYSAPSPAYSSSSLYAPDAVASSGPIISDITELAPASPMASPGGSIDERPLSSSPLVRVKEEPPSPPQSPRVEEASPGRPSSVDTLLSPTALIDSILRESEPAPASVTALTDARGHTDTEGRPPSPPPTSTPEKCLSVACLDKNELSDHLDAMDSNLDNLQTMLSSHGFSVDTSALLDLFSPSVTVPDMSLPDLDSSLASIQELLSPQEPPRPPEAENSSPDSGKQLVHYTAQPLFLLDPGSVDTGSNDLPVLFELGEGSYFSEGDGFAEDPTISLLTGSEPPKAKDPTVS

For TGCTCC, which binding signal [1] is on record?
Its binding signal is 1.53 fold enrichment (6-mer frequency, TF over GST control).

What about the binding signal [2] of the same sequence?
Its binding signal is 1.41 fold enrichment (6-mer frequency, TF over GST control).

What about the binding signal [3] of the same sequence?
The binding signal was 1.45 fold enrichment (6-mer frequency, TF over GST control).

And the binding signal [4]?
The binding signal was 1.37 fold enrichment (6-mer frequency, TF over GST control).

And the binding signal [5]?
Its binding signal is 1.31 fold enrichment (6-mer frequency, TF over GST control).

And the binding signal [6]?
The binding signal was 1.46 fold enrichment (6-mer frequency, TF over GST control).

And the binding signal [7]?
The binding signal was 1.38 fold enrichment (6-mer frequency, TF over GST control).

What about the binding signal [8] of the same sequence?
Its binding signal is 1.41 fold enrichment (6-mer frequency, TF over GST control).

And the binding signal [9]?
The binding signal was 1.38 fold enrichment (6-mer frequency, TF over GST control).

And the binding signal [10]?
Its binding signal is 1.38 fold enrichment (6-mer frequency, TF over GST control).

What about the binding signal [11] of the same sequence?
The binding signal was 1.42 fold enrichment (6-mer frequency, TF over GST control).

What about the binding signal [12] of the same sequence?
Its binding signal is 1.27 fold enrichment (6-mer frequency, TF over GST control).

What about the binding signal [13] of the same sequence?
The binding signal was 1.45 fold enrichment (6-mer frequency, TF over GST control).

And the binding signal [14]?
Its binding signal is 1.41 fold enrichment (6-mer frequency, TF over GST control).

What about the binding signal [15] of the same sequence?
Its binding signal is 1.41 fold enrichment (6-mer frequency, TF over GST control).

And the binding signal [16]?
The binding signal was 1.48 fold enrichment (6-mer frequency, TF over GST control).

And the binding signal [17]?
The binding signal was 1.47 fold enrichment (6-mer frequency, TF over GST control).

And the binding signal [18]?
The binding signal was 1.12 fold enrichment (6-mer frequency, TF over GST control).

And the binding signal [19]?
The binding signal was 1.31 fold enrichment (6-mer frequency, TF over GST control).
